Laboratory results taken from PubChem BioAssay (NCI).
This is part of a sample that, as a whole, favours compounds with a hit. Of some 83,000 tested, about 20% had one in any assay.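 For each line, cells grew in 96-well plates with the test compound present at a single concentration for 48 hours.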 Activity calls are given as the source filed them. How the source made its calls: active means growth percent below 10; inactive means the rest.

Legend:
Experiment in all cases: NCI-60 one-dose screen, 48 h (100 = growth as untreated, 0 = no growth, -100 = all killed)
Settings in all cases: 10 µM unless noted
[1] = system: NCI-H23 lung
[2] = system: NCI-H226 lung
[3] = system: NCI-H322M lung
[4] = system: HOP-62 NSCLC
[5] = system: NCI-H460 lung
[6] = system: NCI-H522 lung
[7] = system: A549/ATCC NSCLC
[8] = system: 786-0 renal
[9] = system: COLO 205 colon
[10] = system: DU-145 prostate
[11] = system: K-562 leukemia
[12] = system: MALME-3M melanoma
[13] = system: MDA-MB-231 breast
[14] = system: RXF 393 renal
[15] = system: SF-268 CNS
[16] = system: SF-295 CNS
[17] = system: SF-539 CNS
[18] = system: UACC-257 melanoma
[19] = system: M14 melanoma
[20] = system: HCT-15 colon

Measured: growth

Cc1ccc([N+](=O)[O-])cc1NC(=O)Nc1cccc(F)c1
inactive: [1] 42.2% | [2] 69.6% | [3] 98.3% | [4] 99.4% | [5] 47.2% | [6] 31.4% | [7] 57.9% | [8] 71.6% | [9] 138% | [10] 84.6% | [11] 31.4% | [12] 99.6% | [13] 93.4% | [14] 126% | [15] 100% | [16] 50.3% | [17] 85.1% | [18] 82% | [19] 67.7% | [20] 68.4%

COc1c(C)c2c(c(O)c1C/C=C(\C)CCC(=O)OCCN1CCOCC1)C(=O)OC2
inactive: [1] 19.4% | [2] 50.2% | [3] 33.2% | [4] 34.9% | [8] 24.7% | [9] 38.1% | [10] 36.4% | [11] 25.5% | [12] 38.8% | [13] 37.9% | [14] 51.9% | [15] 28.9% | [16] 18.2% | [17] 34.7% | [19] 19.8% | [20] 15.5%
active: [5] 2.48% | [6] -3.49% | [7] 5.79% | [18] 7.21%

O=C1/C(=C/c2ccc([N+](=O)[O-])s2)Oc2ccc(Br)cc21
active: [1] -48.3% | [2] -57% | [3] -29.7% | [4] -49.8% | [5] -51.9% | [6] -77.7% | [7] -39.6% | [8] -13.4% | [9] -80% | [10] -72.1% | [11] -5.87% | [12] -59.7% | [13] -64% | [14] -59.9% | [15] -52.1% | [16] -31.3% | [17] -73.7% | [18] -39.2% | [19] -54.1% | [20] -3.34%

Clc1nc(Cl)c2ncn(-c3ccccc3)c2n1
active: [6] -68.9%
inactive: [1] 99.9% | [2] 93.4% | [3] 76.8% | [4] 99.4% | [5] 89.2% | [7] 95.3% | [8] 88.5% | [9] 80.9% | [10] 36.7% | [11] 36.2% | [12] 48.4% | [13] 63.1% | [14] 56.1% | [15] 68.8% | [16] 106% | [17] 85.2% | [18] 67% | [19] 35.6% | [20] 44.8%

O=C1c2ccccc2C(=O)c2c1cccc2-n1nnc2ccccc21
inactive: [1] 106% | [2] 103% | [3] 118% | [4] 101% | [5] 111% | [6] 86% | [7] 116% | [8] 106% | [9] 116% | [10] 108% | [11] 95.6% | [12] 132% | [13] 125% | [14] 111% | [15] 103% | [16] 120% | [17] 112% | [18] 127% | [19] 127% | [20] 102%

c1ccc(-c2nnc(Nc3nnc(-c4ccccc4)s3)s2)cc1
inactive: [1] 109% | [2] 101% | [3] 86.9% | [4] 101% | [5] 101% | [6] 104% | [7] 103% | [8] 106% | [9] 116% | [10] 112% | [11] 111% | [12] 101% | [13] 102% | [14] 105% | [15] 103% | [16] 102% | [17] 101% | [18] 99.1% | [19] 105% | [20] 102%

Cc1nnc(Nc2ccc(NC(=O)Nc3ccc(Cl)cc3)cc2)c2ccccc12
inactive: [1] 48.8% | [2] 71.9% | [3] 47.8% | [5] 26.1% | [6] 30.3% | [7] 26.4% | [9] 28.2% | [10] 57.8% | [13] 23.1% | [15] 48.7% | [17] 16.2% | [18] 73.8% | [19] 37.3%
active: [4] 4.62% | [8] -27.8% | [11] -16.7% | [12] -9.9% | [14] -39.7% | [16] 4.8% | [20] 6.39%

CC1SC(c2c(Cl)cccc2Cl)N(NC(=O)c2[nH]c3ccc(F)cc3c2-c2ccccc2)C1=O (stereo not given)
active: [3] 4.84% | [4] -44.6% | [5] 8.08% | [7] -1.11% | [12] 1.97% | [13] 0.445% | [16] 6.65%
inactive: [1] 48% | [2] 58.5% | [6] 69% | [8] 33.8% | [9] 35.1% | [10] 24.1% | [11] 71.6% | [14] 26.5% | [15] 44.3% | [17] 71.5% | [18] 93.9% | [19] 62.8% | [20] 65.1%

COC1=CC(c2ccc[nH]2)=N/C1=C\c1[nH]c(C)c(C(=O)CCC(=O)Oc2ccc3c(c2)CCC2C3CC[C@]3(C)C(=O)CC[C@@H]23)c1C (stereo not given in full)
inactive: [1] 73.5% | [2] 87.6% | [3] 81.4% | [4] 80.2% | [5] 48.3% | [6] 57.3% | [7] 49.9% | [8] 75.8% | [9] 87.9% | [10] 28.5% | [11] 39.2% | [12] 103% | [14] 93.1% | [15] 52.6% | [16] 86.4% | [17] 83.7% | [18] 106% | [19] 104% | [20] 45.6%
active: [13] 1.14%

ClC1=C(Cl)C(=C2C(Cl)=C(Cl)C(Cl)=C2Cl)C(Cl)=C1Cl
inactive: [1] 97.9% | [2] 101% | [3] 97.7% | [4] 90.1% | [5] 103% | [6] 79% | [7] 90.2% | [8] 103% | [9] 103% | [10] 106% | [11] 87.1% | [12] 106% | [13] 110% | [14] 106% | [15] 102% | [16] 99.2% | [17] 104% | [18] 92.3% | [19] 102% | [20] 106%

O=C(Nc1cccc2ccccc12)c1cc2c(cc1Br)OCO2
inactive: [1] 88.6% | [2] 81% | [3] 97.8% | [4] 125% | [5] 92.9% | [6] 103% | [7] 113% | [8] 158% | [9] 76.2% | [10] 103% | [11] 97.8% | [12] 89.4% | [13] 102% | [14] 126% | [15] 104% | [16] 107% | [17] 78.6% | [18] 114% | [19] 162% | [20] 104%

CN(C)c1cccc2c(S(=O)(=O)N[C@H]3CC[C@H]4[C@@H]5CCc6cc(O)ccc6[C@H]5CC[C@]34C)cccc12
active: [5] 7.05% | [6] -10.5% | [9] 8.09% | [11] 2.22%
inactive: [1] 40.8% | [2] 51% | [3] 57.3% | [4] 66.8% | [7] 18.5% | [8] 34.9% | [10] 24% | [12] 29.6% | [13] 35% | [14] 11.2% | [15] 40.6% | [16] 44.9% | [17] 44.7% | [18] 52.8% | [19] 31.3% | [20] 18%

Cc1c(C)c(N2C(=O)C=CC2=O)c(C)c(C)c1N1C(=O)C=CC1=O
inactive: [1] 96.3% | [2] 108% | [3] 112% | [4] 91.6% | [5] 115% | [7] 89.6% | [8] 93.2% | [9] 78.7% | [10] 104% | [11] 77.8% | [12] 126% | [13] 114% | [14] 54.7% | [15] 110% | [16] 109% | [17] 114% | [18] 75.6% | [19] 86.5% | [20] 117%
active: [6] -49.4%

COc1cc(/C=C/C(=O)N2CCN(C(=O)/C=C/c3ccccc3)CC2)cc(OC)c1OC
inactive: [1] 108% | [2] 102% | [3] 104% | [4] 103% | [5] 105% | [6] 92.7% | [7] 99.8% | [8] 101% | [9] 113% | [10] 129% | [11] 97% | [12] 97.8% | [13] 85.6% | [14] 125% | [15] 111% | [16] 110% | [17] 107% | [18] 102% | [19] 103% | [20] 109%

COc1ccc2c(c1)C(=O)c1c-2c(OCCCN(C)C)nc2cc(Br)ccc12
active: [20] -31.3%
inactive: [1] 75.5% | [2] 57.2% | [3] 80.7% | [4] 68% | [5] 36.2% | [6] 61.6% | [7] 24.6% | [8] 77.2% | [9] 64.6% | [10] 78.5% | [11] 53.1% | [12] 69.8% | [13] 49.9% | [14] 43.7% | [15] 69% | [16] 93.9% | [17] 67.6% | [18] 108% | [19] 91.8%

NC(=O)c1ncn([C@@H]2O[C@H](CO)[C@@H](O)[C@H]2O)n1
inactive: [1] 99.1% | [2] 106% | [3] 88.3% | [4] 97.2% | [5] 100% | [6] 70.6% | [7] 91.2% | [8] 95.6% | [9] 82.6% | [10] 82.7% | [11] 88.3% | [12] 92.7% | [13] 89.5% | [14] 119% | [15] 109% | [16] 95.5% | [17] 108% | [18] 103% | [19] 98.8% | [20] 83.7%
